Data from PubChem BioAssay AID434962 (The Scripps Research Institute Molecular Screening Center, 2010).
About 1,300 (0.41%) of roughly 320,000 compounds were called active.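 How the source made its calls: active means percent inhibition above the average of all tested compounds plus 3 SD, set per screening campaign (cut at about 16% in these data); inactive means the rest.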 The list comes from a sample in which actives are over-represented; it also holds similar structures and randomly drawn compounds.

These molecules were tested against Insulin-degrading enzyme (Homo sapiens) (UniProt P14735) (assay: cellular IDE Abeta-cleavage inhibition – fluorescence polarization, HEK cells, FAbetaB substrate, primary screen (AID 434962;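 further: IDE supplied by intact live HEK cells; FP after avidin binding of uncleaved biotin substrate so inhibition keeps polarization high; 0% = DMSO wells and 100% = 60 µM reference IDE inhibitor Ii1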)). Conditions: at 5.59 µM, active compounds read high.
Chain of Insulin-degrading enzyme (Homo sapiens) (P14735 whole entry, looked up): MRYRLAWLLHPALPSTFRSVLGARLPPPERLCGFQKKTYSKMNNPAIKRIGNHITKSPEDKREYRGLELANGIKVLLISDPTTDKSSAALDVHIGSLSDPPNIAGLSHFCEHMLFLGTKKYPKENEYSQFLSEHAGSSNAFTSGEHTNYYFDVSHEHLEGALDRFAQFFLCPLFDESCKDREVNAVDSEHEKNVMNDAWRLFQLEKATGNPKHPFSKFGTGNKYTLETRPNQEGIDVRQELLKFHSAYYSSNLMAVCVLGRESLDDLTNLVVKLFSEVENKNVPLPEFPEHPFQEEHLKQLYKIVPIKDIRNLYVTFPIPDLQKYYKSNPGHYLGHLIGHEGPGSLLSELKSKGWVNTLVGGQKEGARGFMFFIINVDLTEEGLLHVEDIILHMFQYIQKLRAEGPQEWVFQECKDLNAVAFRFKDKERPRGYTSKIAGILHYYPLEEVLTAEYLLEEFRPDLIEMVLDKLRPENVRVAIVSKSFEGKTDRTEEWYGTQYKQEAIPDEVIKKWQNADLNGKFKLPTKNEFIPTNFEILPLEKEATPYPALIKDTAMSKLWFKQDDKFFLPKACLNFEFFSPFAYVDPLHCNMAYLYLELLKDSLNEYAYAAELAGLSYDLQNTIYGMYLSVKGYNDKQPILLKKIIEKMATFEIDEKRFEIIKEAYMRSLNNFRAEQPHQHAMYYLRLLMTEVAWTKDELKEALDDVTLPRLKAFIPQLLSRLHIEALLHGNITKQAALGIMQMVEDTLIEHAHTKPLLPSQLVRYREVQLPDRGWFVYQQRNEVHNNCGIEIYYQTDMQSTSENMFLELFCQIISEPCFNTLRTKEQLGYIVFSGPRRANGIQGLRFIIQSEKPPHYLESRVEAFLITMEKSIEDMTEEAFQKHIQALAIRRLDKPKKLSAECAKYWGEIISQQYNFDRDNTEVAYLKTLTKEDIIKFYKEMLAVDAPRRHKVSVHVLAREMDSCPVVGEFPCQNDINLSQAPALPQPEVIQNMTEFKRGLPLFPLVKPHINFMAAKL

SMILES | inhibition
CCN(CC)C(=O)C(=O)Nc1cccc(Br)c1 | 1.91% (inactive)
Cc1cc2c(=O)n(C)c(SCC(=O)c3cc4ccccc4o3)nc2s1 | 1.59% (inactive)
CC1(C)Cc2cccc(OCC(=O)NCc3ccccc3)c2O1 | 0.56% (inactive)
COc1ccc(CCNC(=O)CC2SC(=Nc3cc(C)cc(C)c3)NC2=O)cc1OC (configuration not stated) | 2.28% (inactive)
CCOC(=O)c1csc(NC(=O)c2ccc(S(=O)(=O)N3CCCC3)cc2)n1 | 0.72% (inactive)
O=C(Nc1ccc(O)cc1)c1ccc(NC(=O)c2ccco2)cc1 | 3.06% (inactive)
COc1ccc(/C=C(\C#N)c2c[nH]c3ccccc23)cc1 | -0.68% (inactive)
Cc1cccc(C)c1NC(=O)COC(=O)c1ccccc1O | 3.87% (inactive)
CCN1CCCC1Cn1cnc2c([nH]c3cc(OC)ccc32)c1=O (configuration not stated) | 6.02% (inactive)
CCCNC(=O)CSc1nc(Cc2ccccc2)nc2ccccc12 | 4.52% (inactive)
COc1cc(C(=O)Nc2cc(C(F)(F)F)ccc2-n2cncn2)cc(OC)c1OC | -10.1% (inactive)
COCCCNC(=O)/C=C/c1ccc(OCc2c(F)cccc2Cl)cc1 | 11.8% (inactive)
CN(C1CCS(=O)(=O)C1)S(=O)(=O)c1ccc2ccccc2c1 (configuration not stated) | 5.04% (inactive)
Cc1c(NC(=O)C(C)OC(=O)c2cc3c4ccccc4n(C)c3s2)c(=O)n(-c2ccccc2)n1C (configuration not stated) | -0.34% (inactive)
CN1CCC(=NNC(=O)c2ccc(N(Cc3ccc(Cl)cc3)S(C)(=O)=O)cc2)CC1 | 8.43% (inactive)
Cc1csc(=O)n1CCC(=O)OCC(=O)NNC(=O)c1ccc(Br)cc1 | -2.19% (inactive)
COCc1[nH][nH]c(=O)c1C=Nc1ccc(F)cc1F | 1.29% (inactive)
Cc1cc2[nH]ncc2cc1NC(=S)NC(=O)c1ccccc1 | -2.99% (inactive)
CCOC(=O)c1cc(NC(=O)c2ccc(Cl)cc2)c(=O)oc1-c1ccccc1 | 1.63% (inactive)
O=C1CCN(CCCc2ccccc2)CCN1CCO | 9.53% (inactive)
CC(=O)CC(CC(=O)NC1CCCCC1)c1ccccc1 (configuration not stated) | -6.38% (inactive)
COc1ccc(OCCCn2cccc2/C=C2/C(=N)N3OC(C)=CC3=NC2=O)cc1 | 1.48% (inactive)
CC(=O)Oc1cccc(C(=O)Nc2ccccc2NC(=O)c2cccc(OC(C)=O)c2)c1 | -2.81% (inactive)

SMILES | inhibition
O=C(Oc1c(-c2ccco2)oc2ccccc2c1=O)c1cccnc1 | 68.4% (active)
CCCCc1ccc(NC(=O)NCc2cccnc2)cc1 | 4.26% (inactive)
O=C(Nc1sc2c(c1C(=O)O)CCC2)c1ccccc1F | -2.01% (inactive)
CC(=O)Oc1cc2c(C(=O)NCCN3CCOCC3)c(C)oc2c2ccccc12 | -2.28% (inactive)
COc1ccc(NS(=O)(=O)c2cc3c(cc2C)N(C(C)=O)CCO3)cc1 | 2.34% (inactive)
CCN(CC)C(=O)CSC(Nc1cccc(F)c1)=C(C#N)C#N | 31.4% (active)
Cc1ccc(CC(=O)N(C)CC(=O)N(CC(C)C)c2c(N)n(CC(C)C)c(=O)[nH]c2=O)cc1C | -2.63% (inactive)
CC1(C)Cc2cccc(OCC(N)=O)c2O1 | -2.75% (inactive)
N#C/C(=C\c1ccc(N2CCOCC2)o1)C(=O)N1CCOCC1 | 20.9% (active)
COc1ccc(C2C=C(c3ccc(Br)cc3)Nc3nc(NS(C)(=O)=O)nn32)cc1 (configuration not stated) | 76.7% (active)
COc1cccc(/C=C/C(=O)OCC(=O)N2CCCc3ccccc32)c1 | 0.1% (inactive)
COc1ccc(NC(=O)CSc2nnc(C3CC3)n2C)cc1S(=O)(=O)N1CCCCC1 | 0.43% (inactive)
CCOC(=O)CC1C(=O)NCCN1c1nc2c(C)cccn2c(=O)c1/C=C1\SC(=S)N(C(C)CC)C1=O (configuration not stated) | 114% (active)
N#CC1=C(N)Oc2c(ccc3cccnc23)C1c1ccncc1 (configuration not stated) | 0.4% (inactive)
CCOC(=O)Cn1c(=O)oc2cc(S(=O)(=O)N(C)Cc3ccco3)ccc21 | 3.15% (inactive)
Cc1noc(C)c1S(=O)(=O)N(C)Cc1ccccc1 | 1.11% (inactive)
O=C(COC(=O)CCOc1ccccc1)Nc1cc(S(=O)(=O)N2CCCCC2)ccc1Cl | 5.23% (inactive)
CC1(C)Cc2cccc(OCC(=O)N3CCN(c4ccc([N+](=O)[O-])cc4)CC3)c2O1 | 18.8% (active)
CC(C)(C)C(=O)Nc1c(Br)c(C2CC2)nn1-c1ccccc1 | 0.92% (inactive)
CCc1nc(SCC(=O)NNC(=O)c2ccc(C)cc2)c2ccccc2n1 | 0.32% (inactive)
CCCCc1cc(=O)oc2c(C)c(OCC(=O)N3CCC(C(N)=O)CC3)ccc12 | 21.3% (active)
COc1ccc(NC(=O)C(C)SCc2ccccc2)cc1 (configuration not stated) | -4.67% (inactive)
CCOc1ccc(NC(=O)CN(C)CC(=O)Nc2cccc(Cl)c2C)cc1OCC | 1.24% (inactive)

SMILES | inhibition
COc1ccc(C(=O)Nc2nc(-c3ccc(S(=O)(=O)N4CCOCC4)cc3)cs2)cc1 | 24.5% (active)
CCc1ccc(N(C(=O)c2csnn2)C(C(=O)NC2CCCCC2)c2ccncc2)cc1 (configuration not stated) | 3.98% (inactive)
CC1=CC(C)(C)Nc2ccc(OC(=O)CN3C(=O)C4CCCCC4C3=O)cc21 (configuration not stated) | 23.6% (active)
N#CCc1ccc(OC(=O)c2cccnc2)cc1 | -4.29% (inactive)
COc1ccc2c(-c3ccccc3)cc(SCC(=O)N(C)C3CCS(=O)(=O)C3)nc2c1 (configuration not stated) | -3.71% (inactive)
COC(=O)c1ccc(/C=C/c2c(-c3ccc(OC)cc3)sc3ccccc23)cc1 | 1.82% (inactive)
CCN1CCCC1CNc1ncnc2c1[nH]c1ccc(F)cc12 (configuration not stated) | 17% (active)
Cc1c(-c2cccc(Cl)c2)nc2ccccc2c1C(=O)OCC(=O)N(C)C1CCS(=O)(=O)C1 (configuration not stated) | 18.3% (active)
Cc1ccc(Br)c(NS(=O)(=O)c2cccc(C(=O)N3CCNC(=O)C3)c2)c1 | -0.69% (inactive)
COc1ccc(N2C(=O)/C(=C\c3ccco3)N=C2SCC(N)=O)cc1Cl | 6.2% (inactive)
Cc1ccnc(-n2sc3ccccc3c2=O)n1 | 57.8% (active)
Clc1ccccc1-c1cc(COc2ccc3ccccc3c2)no1 | 3.18% (inactive)
Cc1cc(Cl)ccc1OCCCC(=O)NCc1ccccn1 | -0.14% (inactive)
N#C/C(=C/c1ccc(N2CCOCC2)o1)C(=O)N1CCOCC1 | 14.4% (inactive)
CCC(C)(C)NC(=O)CN(C(=O)CCC(=O)Nc1nccs1)c1ccc2c(c1)OCO2 | -1.66% (inactive)
Cc1nc2ccccc2c(=O)n1NC(=O)c1ccccc1 | 7.25% (inactive)
FC(F)(F)c1ccc2c3n(nc2c1)CCN=C3c1ccc(Cl)cc1 | 1.01% (inactive)
Cc1ccc(C(=O)c2ccc(N3CCN(C)CC3)c([N+](=O)[O-])c2)cc1 | -2.73% (inactive)
O=C1NC(c2ccccc2)=NC1(Nc1ccccn1)C(F)(F)F (configuration not stated) | -2.81% (inactive)
CC1CCCC(NC(=O)COC(=O)[C@@H]2CC(O)CN2S(=O)(=O)c2ccc3c(c2)OCCO3)C1C (some centres not stated) | 2.16% (inactive)
CCN(CC(=O)Nc1c(F)cccc1F)C(=O)C1CCC1 | -0.82% (inactive)
COc1ccc(/C=C(\NC(=O)c2ccccc2)C(=O)NCCN2CCOCC2)cc1OC | 0.14% (inactive)
CNC(=O)/C(C#N)=C/c1c(F)cccc1Cl | -1.39% (inactive)

SMILES | inhibition
Cn1ncc2c(N3CCCCC3)nc(NCCCO)nc21 | 4.87% (inactive)
Cc1ccccc1CN(c1ccc(C(=O)NCC2CCCO2)cc1)S(C)(=O)=O (configuration not stated) | 10.1% (inactive)
COc1ccc(Br)cc1C(=O)NC(=S)Nc1cc(-c2nc3ccccc3[nH]2)ccc1C | 24.5% (active)
CCCc1nc(SCC(=O)Nc2ccc(S(=O)(=O)N(C)C)cc2)c2ccccc2n1 | 38.4% (active)
C[n+]1ccc(/C=C/c2c[nH]c3ccccc23)cc1 | 23.9% (active)
Cc1ccccc1NC(=O)C(C)c1ccc(-c2ccccc2)c(F)c1 (configuration not stated) | 4.53% (inactive)
Cc1cc(=O)oc2c1ccc1ccccc12 | 7.29% (inactive)
COc1ccc(/C=C2\SC(=S)N(CCCC(=O)NC3CCCC3)C2=O)cc1OC | -2.87% (inactive)
CC(=O)NCCc1ccc(S(=O)(=O)N(C)C2CCS(=O)(=O)C2)cc1 (configuration not stated) | -0.05% (inactive)
CC(C)(C)OC(=O)N[C@H](C(=O)OC(C)(C)C)c1ccc(Br)cc1 | 2.45% (inactive)
CN1CCNC(=O)C1CC(=O)NCCC1=CCCCC1 (configuration not stated) | 1.39% (inactive)
Cc1ccc(C)c(NC(=O)c2cc(-c3cc(C)cc(C)c3O)n[nH]2)c1 | -3.27% (inactive)
CC(=O)c1cc(NC(=O)c2ccccc2)c(=O)oc1/C=C/N(C)C | 16.3% (active)
CCCn1c(N)c(C(=O)CSc2nc3ccccc3c(=O)n2-c2ccc(OC)cc2)c(=O)[nH]c1=O | -10.9% (inactive)
CCCCn1c(SCc2ncc(-c3ccccc3)o2)nc2cc(S(N)(=O)=O)ccc21 | 2.94% (inactive)
CCOc1ccc(NC(=O)c2ccc(NC(=O)C3CCCO3)cc2)cc1 (configuration not stated) | 3.26% (inactive)
N#Cc1c(N2CCCCC2)nc(N)c2c(N)nc(SCC(=O)O)cc12 | 7.07% (inactive)
COc1cc(/C=C2\C(=N)N3N=C(CC(=O)N4CCOCC4)SC3=NC2=O)cc(OC)c1OC | -4.67% (inactive)
CCN1CCN(C(=O)C2CCCN(S(=O)(=O)c3ccc(OC)c(OC)c3)C2)CC1 (configuration not stated) | -5.73% (inactive)
COCCNC(=O)/C(C#N)=C/c1cccc(OCc2ccccc2)c1 | 3.27% (inactive)
CCc1ccc(CNC(=O)C2CC(=O)N(CCc3ccc(C)cc3)C2)cc1 (configuration not stated) | -4.43% (inactive)
CC(=O)N(C1=C(Cl)C(=O)c2ccccc2C1=O)c1ccc(C(=O)O)cc1 | 98.9% (active)
N#CC1=C(N)Oc2c(sc3ccccc23)C1c1ccco1 (configuration not stated) | 37.7% (active)
